# Data published in the supplement of paper PMC4723716.
# ± gives the uncertainty stated by the source. Over roughly 9,900 compounds, “viability index relative to DMSO control” has its median near 1; the lowest 2% begin near 0.85. Only a selection was taken, and the lowest values are over-represented in it overall.
# Test system: Plasmodium falciparum NF54 stage V gametocytes
# Assay: viability index relative to DMSO control (fraction); higher = less gametocyte killing
# Conditions: 2.5 µM, incubation time: 72 h
# Summary of the method: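 In 1,536-well plates, 10 µl of serum-free medium holding P. falciparum NF54 stage V gametocytes (0.75% gametocytemia, 1.25% hematocrit) received compound at 2.5 µM for 72 hr at 37°C in low oxygen. After one to two hours with 3 µl of 2.5 µM MitoTracker Red CMXRos containing 0.13% saponin, red particles of 20–70 µm2 were counted in a single field per well. Viability index is reported as the particle count over the plate mean of wells treated with solvent only.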
# [1] = library set: Broad Institute DOS
# [2] = library set: Broad Institute Blood Stage
structure (smiles),measurement,setting,value
C[C@@H](NC(=O)[C@@H]1[C@@H](CO)[C@@H]2Cn3c(ccc(-c4ccccc4)c3=O)[C@@H]2N1C)c1ccccc1,viability index,[1],1.05 ± 0.015
O=C(C[C@@H]1C[C@@H]2c3cc(NS(=O)(=O)c4ccc(F)cc4)ccc3O[C@@H]2[C@H](CO)O1)N1CCc2ccccc2C1,viability index,[1],1.13 ± 0.069
COCC(=O)N1CC(=O)N2[C@H](CO)[C@H](c3ccc(C#CC4CC4)cc3)[C@H]2C1,viability index,[1],1.11 ± 0.027
CCS(=O)(=O)N(C)C[C@@H]1N[C@H](CO)[C@@H]1c1ccc(-c2ccccc2F)cc1,viability index,[1],1.05 ± 0.031
CN(C[C@H]1N[C@@H](CO)[C@H]1c1ccc(-c2ccc(F)cc2)cc1)C(=O)C1CCC1,viability index,[1],0.971 ± 0.025
CCN(C[C@@H]1N[C@@H](CO)[C@H]1c1ccc(-c2ccc(F)cc2)cc1)C(=O)CN(C)C,viability index,[1],0.711 ± 0.021
O=C(C[C@@H]1CC[C@H]2NC[C@@H](O)COC[C@@H]2O1)NC1Cc2ccccc2C1,viability index,[1],0.9847 ± 0.0032
O=C(C[C@H]1CC[C@H]2NC[C@@H](O)COC[C@@H]2O1)Nc1ccc(-c2ccccc2)cc1,viability index,[1],0.997 ± 0.036
CCc1csc(N2[C@H](CO)[C@H](c3ccccc3)[C@@H]2CN(C)C(=O)C2CCC2)n1,viability index,[1],1.03 ± 0.059
C/C=C/c1ccc([C@H]2[C@@H](CO)N(c3nc(CC)cs3)[C@H]2C#N)cc1,viability index,[1],1.09 ± 0.035
CCc1csc(N2[C@H](CO)[C@H](c3ccccc3)[C@@H]2CNC)n1,viability index,[1],0.372 ± 0.18
CO[C@@H]1CN(C)C(=O)c2cc(NC(=O)Nc3cc(F)ccc3F)ccc2OC[C@H](C)NC[C@H]1C,viability index,[1],1.022 ± 0.01
COc1ccccc1C#Cc1ccc([C@@H]2[C@@H](CO)N(C(=O)C3CCC3)[C@H]2C#N)cc1,viability index,[1],1.06 ± 0.047
COc1ccccc1C#Cc1ccc([C@H]2[C@@H](CO)N(C(=O)C3CC3)[C@H]2C#N)cc1,viability index,[2],0.849 ± 0.047
N#C[C@H]1[C@H](c2ccc(C#Cc3cccc(F)c3)cc2)[C@@H](CO)N1C(=O)C1CCOCC1,viability index,[1],1.12 ± 0.025
COc1ccccc1C#Cc1ccc([C@H]2[C@@H](C#N)N(C(=O)C3CCC3)[C@H]2CO)cc1,viability index,[1],0.846 ± 0.07
COc1ccccc1C#Cc1ccc([C@H]2[C@@H](C#N)N(C(=O)C3CCCC3)[C@H]2CO)cc1,viability index,[2],0.583 ± 0.18
COc1cccc(C#Cc2ccc([C@@H]3[C@@H](C#N)N(C(=O)c4ccccn4)[C@H]3CO)cc2)c1,viability index,[1],1.04 ± 0.029
COc1cccc(C#Cc2ccc([C@@H]3[C@H](C#N)N(C(=O)c4ccccn4)[C@H]3CO)cc2)c1,viability index,[1],0.929 ± 0.051
COc1ccccc1C#Cc1ccc([C@@H]2[C@@H](C#N)N(C(=O)C3CCC3)[C@@H]2CO)cc1,viability index,[1],1.15 ± 0.082
COc1ccccc1C#Cc1ccc([C@H]2[C@@H](C#N)N(C(=O)C3CCC3)[C@@H]2CO)cc1,viability index,[1],1.05 ± 0.038
COc1ccccc1C#Cc1ccc([C@H]2[C@H](C#N)N(C(=O)C3CCC3)[C@H]2CO)cc1,viability index,[1],1.02 ± 0.025
N#C[C@H]1[C@@H](c2ccc(C#Cc3cccc(F)c3)cc2)[C@@H](CO)N1C(=O)C1CCOCC1,viability index,[1],1.05 ± 0.058
COc1cccc(C#Cc2ccc([C@H]3[C@@H](CO)N(C(=O)c4ccccn4)[C@H]3C#N)cc2)c1,viability index,[1],0.8087 ± 0.0043
C[C@@H]1CN([C@@H](C)CO)C(=O)c2c(c3ccccc3n2C)-c2ccccc2CO[C@H]1CN(C)C(=O)[C@H]1CCCN1C,viability index,[1],1.08 ± 0.011
C[C@H](CO)N1C[C@H](C)[C@@H](CN(C)CC2CC2)OCCCC[C@H](C)Oc2ccc(NC(=O)c3ccccc3)cc2C1=O,viability index,[1],1.07 ± 0.02
CCCN(C)C[C@@H]1OCCCC[C@H](C)Oc2ccc(NC(=O)CCCN(C)C)cc2C(=O)N([C@@H](C)CO)C[C@@H]1C,viability index,[1],1.1 ± 0.14
OC[C@H]1Nc2ccc(C#Cc3ccc(F)cc3)cc2[C@@H]2[C@H]1CCN2Cc1ccc2c(c1)OCO2,viability index,[1],1.06 ± 0.019
CN1C(=O)c2cc(NC(=O)c3cccc(F)c3)ccc2OC[C@@H]2O[C@H](CC(=O)NCc3ccccc3Cl)CC[C@H]21,viability index,[1],1.13 ± 0.036
C[C@@H]1CN([C@H](C)CO)C(=O)c2cc(NS(=O)(=O)c3ccccc3)ccc2O[C@@H](C)CCCCO[C@@H]1CN(C)C(=O)C1CCCCC1,viability index,[1],1.01 ± 0.13
CC(C)C(=O)Nc1ccc2c(c1)C(=O)N(C)[C@H]1CC[C@@H](CC(=O)NCCc3ccccc3)O[C@@H]1CO2,viability index,[1],1.03 ± 0.06
COc1ccccc1C#Cc1ccc([C@@H]2[C@@H](C#N)N(C(=O)C3CCC3)[C@H]2CO)cc1,viability index,[1],1.03 ± 0.022
COc1cccc(C#Cc2ccc([C@H]3[C@@H](C#N)N(C(=O)c4ccccn4)[C@@H]3CO)cc2)c1,viability index,[1],1.098 ± 0.009
COc1ccccc1C#Cc1ccc([C@@H]2[C@H](C#N)N(C(=O)C3CCC3)[C@H]2CO)cc1,viability index,[1],1.03 ± 0.09
COc1ccccc1C#Cc1ccc([C@H]2[C@@H](C#N)N(C(=O)C3CCCCC3)[C@H]2CO)cc1,viability index,[2],0.345 ± 0.087
COc1cccc(C#Cc2ccc([C@H]3[C@@H](CO)N(C(=O)C4CCCC4)[C@H]3C#N)cc2)c1,viability index,[2],0.882 ± 0.054
COc1cccc(C#Cc2ccc([C@@H]3[C@@H](C#N)N(C(=O)C4CCCCC4)[C@H]3CO)cc2)c1,viability index,[2],0.7 ± 0.1
CCCNC(=O)N(C)C[C@H]1Oc2ncc(C#CC3CCCCC3)cc2C(=O)N([C@@H](C)CO)C[C@@H]1C,viability index,[1],0.929 ± 0.067
Cc1ccccc1S(=O)(=O)Nc1ccc2c(c1)C(=O)N(C)[C@@H]1CC[C@H](CC(=O)O)O[C@@H]1CO2,viability index,[1],1.01 ± 0.033
CN(C)CC(=O)N1[C@H](C(=O)Nc2nccs2)[C@@H](CO)[C@@H]2Cn3c(ccc(C4=CCCCC4)c3=O)[C@@H]21,viability index,[1],1.02 ± 0.015
COc1ccc(CN2C[C@H](O)COC[C@@H]3O[C@H](CC(=O)N(C)C)CC[C@H]32)cc1,viability index,[1],1.08 ± 0.1
C[C@H](CO)N1C[C@H](C)[C@H](CN(C)C(=O)NC2CCCCC2)Oc2ccc(N(C)C)cc2CC1=O,viability index,[1],1.13 ± 0.1
CO[C@H]1CC[C@@H]2CCOc3c(C#N)cccc3C(=O)N(C)C[C@@H](OC)[C@@H](C)C(=O)N(C)C[C@@H]1O2,viability index,[1],1 ± 0.023
CCCNC(=O)N1C[C@]2(CCN(CC2)C(=O)Nc2cccc(F)c2)c2c([C@H]1CO)n(C)c1cc(OC)ccc21,viability index,[1],0.991 ± 0.079
COc1ccc2c3c([C@@H](CO)N(C[C@]33CCN(CC3)C(=O)Nc3cccc(F)c3)C(=O)CN3CCOCC3)n(C)c2c1,viability index,[1],0.993 ± 0.12
COc1ccc2c3c([C@@H](CO)N(C[C@]33CCN(CC3)C(=O)Nc3cccc(F)c3)C(=O)C3CCCC3)n(C)c2c1,viability index,[2],0.822 ± 0.039
COc1ccc2c3c([C@@H](CO)N(C[C@]33CCN(CC3)C(=O)Nc3cccc(F)c3)C(=O)C3CC3)n(C)c2c1,viability index,[2],0.807 ± 0.036
COc1ccc2c3c([C@@H](CO)N(C[C@]33CN(C3)C(=O)Nc3cccc(F)c3)C(=O)C3CCOCC3)n(C)c2c1,viability index,[1],1.06 ± 0.05
COc1ccc2c3c([C@H](CO)N(C[C@]33CCN(CC3)C(=O)Nc3cccc(F)c3)C(=O)CN3CCOCC3)n(C)c2c1,viability index,[1],0.941 ± 0.018
